From PubChem BioAssay AID602270 (The Scripps Research Institute Molecular Screening Center, 2012)
The list shows a part of the results. Activity calls are given as the source filed them. No stated cut-off is given here; in the data, active means activation above about 4%; inactive means the rest.

System: Methionine sulfoxide reductase A (Bos taurus)
Test: bovine MsrA activators, retest, confirmation, biochemical, absorbance, HTS (AID 602270);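 further: enzyme coupled to thioredoxin and thioredoxin reductase with NADPH; 0% = vehicle wells and 100% = reference activator wells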
Conditions: purified bovine MsrA, absorbance read-out; at 10.6 µM; stronger effect = higher value

Compound	activation
CN1c2ccc(C=O)c3c(C=O)ccc(c23)N(C)C1(C)C	-1.46% (inactive)
CC(=O)NC(Cc1c[nH]c2ccccc12)C(=O)O (centres undefined)	-0.4% (inactive)
CC1(C)S[C@@H]2[C@H](NC(=O)COc3ccccc3)C(=O)N2C1C(=O)OCc1ccccc1 (some centres undefined)	0.74% (inactive)
O=C(NC1=CC(=O)c2ccccc2C1=O)c1ccccc1	14.4% (active)
COc1ccc(C(=O)COC(=O)c2ccc([N+](=O)[O-])s2)cc1OC	2.35% (inactive)
O=C(CSc1n[nH]c(-c2cccs2)n1)N1CCCCC1	-1.33% (inactive)
CCCCNC(=O)OC(C)CNC(=O)OC (centres undefined)	-2.15% (inactive)
CC(=O)N(O)CCCCCNC(=O)CCC(=O)N(O)CCCCCNC(=O)CCC(=O)N(O)CCCCCNC(=O)CCC(=O)O	-3.63% (inactive)
CC1=NNC(=O)C1CCC(=O)N/N=C(\C)c1ccc(Cl)cc1 (centres undefined)	-3.34% (inactive)
C=CCn1c(SCC(=O)c2c(N)n(C)c(=O)n(C)c2=O)nc2sc(CC)cc2c1=O	-2.75% (inactive)
CCOc1ccc2[nH]c(=S)sc2c1	1.68% (inactive)
CC(C)(C)C(=O)CCN1C(=O)C2(OCCO2)c2ccccc21	-4.67% (inactive)
CCCN(CC(=O)Nc1ccccc1C)C(=O)c1ccc2[nH]c3c(c2c1)CC(C)CC3 (centres undefined)	2.07% (inactive)
O=C1C(Sc2cccc(F)c2)=C[C@@]2(O)CC[C@@H](O)[C@]1(Sc1cccc(F)c1)[C@H]2O	-4.14% (inactive)
COc1ccc([C@H]2CC(=O)C=C(/C=C/c3ccccc3)C2)cc1	-2.68% (inactive)
O=c1c2cc(Br)ccc2nc(-c2cccc(Cl)c2)n1O	-1.14% (inactive)
CCOc1ccccc1OCCCNCc1ccccc1	-4.03% (inactive)
COc1ccc2nc(N3CCCC(O)C3)c(C#N)cc2c1 (centres undefined)	-2.45% (inactive)
CN(C)S(=O)(=O)c1ccc(NC(=O)COC(=O)c2n[nH]c3ccccc23)cc1	1.95% (inactive)
O=C(Cc1ccc(NC(=O)C2CCCN(C(=O)C3CCCCC3)C2)cc1)Nc1cccc(C(=O)N2CCCCC2)c1 (centres undefined)	-3.28% (inactive)
COC(=O)CN1C(=O)C(O)=C(C(C)=O)C1c1ccc([N+](=O)[O-])cc1 (centres undefined)	-2.94% (inactive)
O=C(NCc1ccccc1)C1c2ccccc2OCC(=O)N1C1CC1 (centres undefined)	1.81% (inactive)
COc1cc(OC)c(C(=O)NCc2ccc3c(c2)OCO3)cc1OC	2.87% (inactive)
COc1cccc(CNCCc2c[nH]c3ccccc23)c1OCc1ccccc1F	-2.23% (inactive)
